For four molecules, composite z-score and z-score results are on record in PubChem BioAssay.

The source made the active and inactive calls. Unless noted, how the calls were made is not given here.

Experiment [1] is described as follows: anti-His antibody binders, primary screen, artefact control for SMM control protein annotation, biochemical, small-molecule microarray, 635 nm fluorescence (AID 1128).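 Further: score merges feature fluorescence with signal-to-noise for each printed compound spot.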 Conditions: anti-His Alexa647 antibody binding, higher = more signal.
Experiment [2] concerns Human papillomavirus type 1a E7 protein (residues 1-88). Put plainly: HPV1a E7 small-molecule binders, primary screen, biochemical, small-molecule microarray, residues 1-88, 635 nm (AID 1129). As to conditions: small-molecule microarray binding, fluorescence 635 nm; higher = more signal.
Experiment [3] addresses Focal adhesion kinase 1 (Homo sapiens) (UniProt Q05397). The experiment can be described thus: small-molecule microarray binders of FAK, primary screen, biochemical, 635/667 nm fluorescence, BSA, DTT (AID 1130).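 Further: composite of spot emission at 667 nm and signal to noise over triplicate slides.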 Conditions: PTK2 binding, 635 nm fluorescence, higher = more signal.
For experiment [4], the system named is Fibrinogen (Alexa647-labelled). Put plainly: fibrinogen binders on compound microarrays, profiling panel, artefact control for SMM control-protein annotation, biochemical, small-molecule microarray, 635/667 nm fluorescence (AID 1131).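 Further: z-score merges 667 nm fluorescence with per-spot signal-to-noise over triplicate slides.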 Conditions: fibrinogen-A647 binding fluorescence, higher = more signal.
Experiment [5] addresses Follistatin (Homo sapiens) (UniProt P19883). The experiment can be described thus: follistatin binders on small-molecule microarrays, primary screen, biochemical, small-molecule microarray, 635/667 nm fluorescence (AID 1132). As to conditions: FST binding, 635 nm fluorescence, higher = more signal.
In experiment [6] the target is Fibroblast growth factor 2 (Homo sapiens) (UniProt P09038). The experiment can be described thus: FGF2 binders on small-molecule microarrays, primary screen, biochemical, small-molecule microarray, 635/667 nm fluorescence (AID 1133). As to conditions: small-molecule microarray binding, FGF2, fluorescence 635/667; higher = more signal.
A short description of experiment [7]: mitochondrial membrane potential change in A549 cells, profiling panel, cell-based, JC-1 fluorescence, basal, 24 h, 100 nL (AID 1138).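 Further: A549 lung adenocarcinoma cells under basal conditions with no added stimulus; test concentration not given here.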 Conditions: higher = more signal.
The subject of experiment [8] is Lefty1. The experiment can be described thus: Lefty1 binders on small-molecule microarrays, primary screen, biochemical, small-molecule microarray, 635/667 nm fluorescence (AID 1139). Conditions: small-molecule microarray binding, fluorescence 635/667; higher = more signal.
Experiment [9] relates to wheat germ agglutinin (Triticum aestivum), Alexa647-labelled. The experiment can be described thus: wheat germ agglutinin binders on compound microarrays, profiling panel, artefact control for SMM control-protein annotation, biochemical, small-molecule microarray, 635/667 nm fluorescence (AID 1140).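 Further: score merges 667 nm feature emission with signal to noise over triplicate slides.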 As to conditions: WGA-A647 binding, 635 nm fluorescence, higher = more signal.

Experiment [10] has as its target Luciferin 4-monooxygenase (Photinus pyralis) (UniProt P08659). The experiment can be described thus: firefly luciferase enzyme inhibitors, primary screen, biochemical, luminescence, purified enzyme, 2006 set (AID 1141).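 Further: cell-free assay with purified firefly luciferase at 100 ng per well in PBS; test concentration not given here.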 As to conditions: SteadyGlo luminescence, 30 min, higher = more signal, called active from +8 up or from −8 down.
In experiment [11] the test system is Wnt5a (protein binding on small-molecule microarray). Put plainly: Wnt5a binders on small-molecule microarray, primary screen, biophysical, 635/667 nm fluorescence (AID 1142).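 Further: fluorescence read at 667 nm with signal to noise per printed feature.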 As to conditions: 635 nm fluorescence, higher = more signal.
A short description of experiment [12]: cell viability in Huh7 cells, primary screen, cytotoxicity control for HCV replication inhibitor project, CellTiter-Glo luminescence, basal, 48 h (AID 1143).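 Further: Huh7 hepatoma cells carrying a hepatitis C replication reporter with no stimulus; test concentration not given here.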 Conditions: Huh7 HCV replicon, higher = more signal, called active from +8 up or from −8 down.
The nature of experiment [13]: P. aeruginosa biofilm formation inhibitors, primary screen, PAO1 strain, BacTiter-Glo luminescence, LB-PBS (AID 1144). As to conditions: 12 h, higher = more signal.
Experiment [14] is described as follows: CREB reporter modulators without forskolin, primary screen, cell-based, PC12, CRE-LacZ reporter, unstimulated (AID 1145). Conditions: no forskolin, luminescence, 4.5 h, higher = more signal, called active from +8 up or from −8 down.
Experiment [15] in a line: CREB reporter modulators under forskolin, primary screen, cell-based, PC12, CRE-LacZ reporter, forskolin-stimulated (AID 1146).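 Further: PC12 cells with 6xCRE LacZ reporter stimulated by forskolin 10 µM; beta-galactosidase reporter signal reflecting CREB driven transcription.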 Conditions: luminescence, 4.5 h, higher = more signal, called active from +8 up or from −8 down.
Experiment [16] addresses Streptavidin (Streptomyces avidinii) (UniProt P22629). The experiment can be described thus: streptavidin binders on small-molecule microarray, primary screen, artefact control for SMM compound annotation, biophysical, 635/667 nm fluorescence (AID 1147).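 Further: signal reflects streptavidin binding to arrayed compounds as a control protein.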 As to conditions: streptavidin binding, higher = more signal.
Experiment [17] is described as follows: small-molecule binders of probe aInhba, primary screen, biochemical, small-molecule microarray, 635/667 nm fluorescence (AID 1148).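 Further: score merges 667nm spot fluorescence with signal-to-noise for antibody binding to printed compounds.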 As to conditions: higher = more signal.
Experiment [18] deals with Torsin-1A (Homo sapiens) (UniProt O14656). The experiment can be described thus: torsin A binders from cell lysate, primary screen, small-molecule microarray, wild-type, 635/667 nm (AID 1149). As to conditions: COS7 hTOR1A-WT lysate, 635 nm fluorescence, higher = more signal.
For experiment [19] the target is unchanged. The experiment can be described thus: small-molecule binders of mutant TOR1A in lysate, primary screen, cell lysate, small-molecule microarray, COS7 lysate, 635/667 nm fluorescence (AID 1150).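 Further: score pools 667 nm emission and signal to noise measuring lysate protein binding.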 Conditions: COS7 hTOR1A mutant lysate, 635 nm fluorescence, higher = more signal.
In experiment [20] the test system is Sonic hedgehog protein (Shh). The experiment can be described thus: small-molecule binders of Shh protein, primary screen, biochemical, small-molecule microarray, 635/667 nm fluorescence (AID 1151).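 Further: Shh protein binding to compounds spotted on small-molecule microarray slides; score combines spot fluorescence intensity with signal-to-noise across triplicate slides.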 As to conditions: small-molecule microarray binding, 635 nm fluorescence; higher = more signal.

Chain of Streptavidin (Streptomyces avidinii) (P22629 whole entry, looked up): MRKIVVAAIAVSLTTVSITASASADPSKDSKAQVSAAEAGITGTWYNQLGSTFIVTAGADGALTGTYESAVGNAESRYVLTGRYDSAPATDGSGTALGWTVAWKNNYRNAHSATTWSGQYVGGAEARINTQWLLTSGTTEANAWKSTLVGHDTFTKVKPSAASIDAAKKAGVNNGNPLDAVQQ
Chain of Torsin-1A (Homo sapiens) (O14656 whole entry, looked up): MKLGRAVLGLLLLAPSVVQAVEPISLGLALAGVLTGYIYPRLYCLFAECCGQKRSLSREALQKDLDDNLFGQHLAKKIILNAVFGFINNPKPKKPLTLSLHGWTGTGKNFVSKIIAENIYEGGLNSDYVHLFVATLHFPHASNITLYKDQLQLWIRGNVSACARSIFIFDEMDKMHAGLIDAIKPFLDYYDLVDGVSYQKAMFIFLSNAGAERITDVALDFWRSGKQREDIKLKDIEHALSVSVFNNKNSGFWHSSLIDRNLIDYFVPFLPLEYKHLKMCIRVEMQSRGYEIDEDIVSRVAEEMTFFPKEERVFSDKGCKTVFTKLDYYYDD
Chain of Fibroblast growth factor 2 (Homo sapiens) (P09038 whole entry, looked up): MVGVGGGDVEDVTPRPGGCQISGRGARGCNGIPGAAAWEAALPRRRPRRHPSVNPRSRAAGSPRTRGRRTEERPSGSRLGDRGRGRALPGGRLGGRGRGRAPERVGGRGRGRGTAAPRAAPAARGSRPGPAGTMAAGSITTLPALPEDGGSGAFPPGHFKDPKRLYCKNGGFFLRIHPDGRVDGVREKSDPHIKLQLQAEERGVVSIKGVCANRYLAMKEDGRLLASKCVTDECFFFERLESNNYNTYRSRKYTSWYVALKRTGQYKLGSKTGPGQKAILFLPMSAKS
Chain of Follistatin (Homo sapiens) (P19883 whole entry, looked up): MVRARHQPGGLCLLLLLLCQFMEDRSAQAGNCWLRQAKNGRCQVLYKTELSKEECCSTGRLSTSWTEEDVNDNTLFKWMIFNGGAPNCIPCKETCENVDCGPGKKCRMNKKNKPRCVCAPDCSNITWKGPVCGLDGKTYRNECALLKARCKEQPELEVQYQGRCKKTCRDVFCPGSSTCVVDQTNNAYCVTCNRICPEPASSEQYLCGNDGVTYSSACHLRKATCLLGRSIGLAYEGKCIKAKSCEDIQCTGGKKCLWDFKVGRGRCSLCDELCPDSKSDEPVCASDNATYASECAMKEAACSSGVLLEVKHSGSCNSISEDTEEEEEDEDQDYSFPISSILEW
Chain of Luciferin 4-monooxygenase (Photinus pyralis) (P08659 whole entry, looked up): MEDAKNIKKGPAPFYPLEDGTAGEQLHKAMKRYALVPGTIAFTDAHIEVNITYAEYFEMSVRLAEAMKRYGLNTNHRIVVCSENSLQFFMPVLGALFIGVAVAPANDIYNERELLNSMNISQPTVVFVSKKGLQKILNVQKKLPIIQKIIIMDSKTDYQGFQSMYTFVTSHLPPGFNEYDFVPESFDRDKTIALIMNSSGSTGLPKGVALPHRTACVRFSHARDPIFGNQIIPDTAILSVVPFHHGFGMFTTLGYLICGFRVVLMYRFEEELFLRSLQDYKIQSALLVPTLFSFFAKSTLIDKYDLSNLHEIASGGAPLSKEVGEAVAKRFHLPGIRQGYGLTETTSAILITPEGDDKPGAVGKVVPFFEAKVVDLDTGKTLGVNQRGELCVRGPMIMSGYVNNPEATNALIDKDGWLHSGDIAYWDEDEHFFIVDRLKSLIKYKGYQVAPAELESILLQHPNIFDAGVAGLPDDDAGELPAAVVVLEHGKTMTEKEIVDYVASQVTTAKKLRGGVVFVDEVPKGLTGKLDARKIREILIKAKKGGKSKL
Chain of Focal adhesion kinase 1 (Homo sapiens) (Q05397 whole entry, looked up): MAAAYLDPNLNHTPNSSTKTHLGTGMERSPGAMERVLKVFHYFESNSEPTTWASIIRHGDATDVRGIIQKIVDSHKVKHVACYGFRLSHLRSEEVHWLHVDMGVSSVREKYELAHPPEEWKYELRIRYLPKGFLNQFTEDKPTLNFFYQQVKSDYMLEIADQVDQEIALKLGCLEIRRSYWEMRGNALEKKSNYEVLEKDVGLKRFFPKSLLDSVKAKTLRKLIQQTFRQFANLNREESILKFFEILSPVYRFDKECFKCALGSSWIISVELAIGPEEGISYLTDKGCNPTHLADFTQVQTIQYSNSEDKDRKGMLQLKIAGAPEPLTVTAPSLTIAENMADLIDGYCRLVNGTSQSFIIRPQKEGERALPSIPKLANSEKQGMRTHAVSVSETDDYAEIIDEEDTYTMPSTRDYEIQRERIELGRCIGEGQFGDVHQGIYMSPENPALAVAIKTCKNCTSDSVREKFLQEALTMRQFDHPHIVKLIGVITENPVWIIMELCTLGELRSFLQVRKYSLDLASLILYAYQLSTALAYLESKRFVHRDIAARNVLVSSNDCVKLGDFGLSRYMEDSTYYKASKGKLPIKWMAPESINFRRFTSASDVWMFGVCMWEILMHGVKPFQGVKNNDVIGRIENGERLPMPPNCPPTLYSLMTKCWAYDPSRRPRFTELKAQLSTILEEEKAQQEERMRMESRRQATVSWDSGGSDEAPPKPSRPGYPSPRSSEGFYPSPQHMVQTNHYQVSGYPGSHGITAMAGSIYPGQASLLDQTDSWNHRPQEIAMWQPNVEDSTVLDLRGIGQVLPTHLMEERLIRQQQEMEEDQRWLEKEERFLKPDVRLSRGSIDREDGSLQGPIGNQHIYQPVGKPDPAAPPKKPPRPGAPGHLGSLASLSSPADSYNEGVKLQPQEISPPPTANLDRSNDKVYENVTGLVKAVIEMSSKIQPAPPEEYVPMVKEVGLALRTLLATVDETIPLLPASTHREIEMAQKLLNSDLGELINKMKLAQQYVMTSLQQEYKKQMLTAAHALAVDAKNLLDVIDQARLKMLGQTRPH

With `CCCCCCCCCCC(O)C1C=CC2C(=O)N(C)C(=O)C2N1N1CCCCC1` (stereo not given), the composite z-score in [1] is 0.373; in [2], -0.768; in experiment [3], 0.0399; in experiment [4], -1.27; in experiment [5] it was -2.14; in [6], -1.02. Moreover, the composite z-score in experiment [8] was -1.84; in experiment [9], -0.325; in [11], -0.542; in [16], -0.862; in [17], -0.0762; in experiment [18] it was -0.0728. The values for the composite z-score in experiment [19] and in experiment [20] were 0.522 and -1.89, respectively. For the same molecule, the z-score in experiment [7] was 0.44; in experiment [10] it was -0.224 (inactive); in experiment [12], -0.6 (inactive); in [13], 0.816 (inactive); in experiment [14], 0.0569 (inactive); in experiment [15], 1.39 (inactive).
Take `C=CCC(OC(C)=O)[C@@H]1[C@@H](N(Cc2ccc(-c3cccc(C(F)(F)F)c3)o2)C(=O)Cc2ccc(F)cc2)c2cc(OCCCO)ccc2N1C(=O)c1ccc2ccccc2n1` (stereo not given in full): the composite z-score in experiment [1] was -0.255; in experiment [2], -0.732; in experiment [3], -0.153; in [4] it was -1.12; in experiment [5] it was 0.67; in experiment [6], -0.0898. Besides, the composite z-score was -0.286 in [8]; -0.375 in experiment [9]; -0.123 in [11]; -0.127 in experiment [16]; -0.176 in experiment [17]; -0.187 in experiment [18]. In addition, the composite z-score was -0.326 in experiment [19] and 0.244 in experiment [20]. The z-score was 0.898 in experiment [7]; -0.1 (inactive) in experiment [10]; -0.0676 (inactive) in experiment [12]; -0.147 (inactive) in [13]; 0.134 (inactive) in experiment [14]; 1.5 (inactive) in experiment [15].
Take `COc1ccc([Si](C)(C)[C@H]2[C@H](CCn3cc([C@H](O)c4ccccc4)nn3)O[C@@]3(C(=O)N(c4ccccc4)c4ccccc43)[C@@H]2C)cc1`: the composite z-score in experiment [1] is 0.448; in experiment [2] it was -0.431; in [3], -0.4; in experiment [4], -0.651; in [5] it was 1.24; in [6], 0.195. The composite z-score was 1.51 in experiment [8]; 0.428 in [9]; 0.04 in experiment [11]; -0.265 in [16]; -0.0087 in experiment [17]; 0.96 in [18]. Besides, the figures for the composite z-score in experiment [19] and in experiment [20] were -0.242 and 1.97, respectively. In addition, the z-score in experiment [7] was 0.903; in [10], 0.687 (inactive); in [12] it was -4.47 (inactive); in experiment [13], 0.674 (inactive); in experiment [14], 0.236 (inactive); in experiment [15], 0.115 (inactive).
Turning to `CN1C(=O)[C@]2(CCC(=O)OC(C)(C)C)N=C(c3ccc(OCCCO)cc3)O[C@@H]2c2ccccc21`, the composite z-score in [1] was 1.2; in experiment [2] it was 1.23; in [3], 0.488; in experiment [4], 0.95; in [5], 1.44; in experiment [6], 1.55. For the same molecule, the composite z-score in [8] was 0.853; in [9], 0.182; in experiment [11], 0.935; in experiment [16], -0.201; in experiment [17] it was 0.134; in experiment [18], 0.112. Besides, the composite z-score in experiment [19] worked out at 0.401; in experiment [20], 2.11. Also, the z-score was 1.85 in experiment [7]; -2.79 (inactive) in [10]; -4.74 (inactive) in [12]; -0.598 (inactive) in experiment [13]; 1.41 (inactive) in [14]; -0.572 (inactive) in experiment [15].
